# Assay outcomes (PubChem BioAssay)
# Sampled rows, rich in hits. Any-hit rate of the full collection: about 0.5%.
# AddAB inh: growth inhibition of E. coli expressing H. pylori AddAB, primary screen, AddAB inhibitor project, absorbance; inhibition, % at 11.9 µM; AID 435030, 2010; 330,000 compounds, 0.29% hits; in the data active = inhibition above about 12%
# E coli growth-1: E. coli growth inhibition, primary screen, OD600. OD600 absorbance (concentration not given with the values). 330,000 compounds, 0.21% hits. Escherichia coli growth, 23 h; active compounds read low. AID 1053175, 2014;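 active = OD600 absorbance below the run mean of sample wells minus 3.6 SD, in any replicate, cut at about 0.56 in these data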
# E coli growth-2: E. coli V3065 growth inhibition, primary screen, counter-screen for AddAB inhibitor project, absorbance, OD600; 18 h; 330,000 compounds, 0.27% hits; inhibition, % at 11.9 µM;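 active = inhibition above the campaign's mean inhibition across all tested compounds plus 3 SD, cut at about 9.9% in these data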;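 note: uninfected addAB+ strain grown without phage in ampicillin broth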
# Tat transport: E. coli Tat export inhibitors, primary screen, MC4100, TorA-mCherry reporter, fluorescence, single point; inhibition, % at 10 µM; 340,000 compounds, 0.036% hits; AID 488895, 2010;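 active = mean replicate inhibition at least 50% and at least half of replicates individually reaching 50%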;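 note: exported cargo escapes ClpAP degradation while cytoplasmic cargo is degraded and loses fluorescence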
# phage Ecoli inh: growth loss of phage-infected E. coli, primary screen, RecBCD inhibitor project, absorbance, with phage, HTS. AID 651602, 2012. inhibition, % at 11.9 µM. 360,000 compounds, 0.26% hits; in the data active = inhibition above about 11%
# AddAB confirm: growth loss of phage-infected E. coli expressing H. pylori AddAB, confirmation, AddAB inhibitor project, absorbance, E. coli V3065, T4 phage, triplicate; OD; T4 phage with gene 2 nonsense mutations; shares compounds with AddAB inh; 880 compounds, 64% hits; inhibition, % at 11.9 µM; AID 488942, 2010;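 active = mean inhibition above a set limit taken from the earlier primary screen, cut at about 13% in these data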;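 note: higher means less bacterial growth since AddAB block lets phage replicate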
# RecBCD counter: growth loss of RecBCD+ E. coli with mutant T4 phage, counter-screen for AddAB inhibitor project, absorbance, V66 E. coli | shares compounds with AddAB inh | OD growth | inhibition, % at 11.9 µM | 880 compounds, 73% hits | AID 488955, 2010;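 active = mean inhibition above the mean of solvent-only control wells plus 3 SD, cut at about 4% in these data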;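 note: optical density read after an 18 h incubation at 37 °C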
# Bact viability: bacterial viability inhibition counter-screen, confirmation, counter-screen for AddAB inhibitor project, absorbance | shares compounds with AddAB inh | absorbance (AddAB counterscreen) | inhibition, % at 11.9 µM | 880 compounds, 35% hits; in the data active = inhibition above about 25%
# RecBCD conf: growth loss of phage-infected RecBCD+ E. coli, confirmation, RecBCD inhibitor project, absorbance, E. coli V66, T4 gene 2 phage; shares compounds with phage Ecoli inh; E. coli V66 + T4 2- phage, growth OD; inhibition, % at 11.9 µM; 890 compounds, 45% hits; AID 651982, 2013;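 active = mean inhibition over triplicates exceeding the hit threshold derived in the original primary screen, cut at about 11% in these data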
# Ecoli viability: E. coli viability inhibition, counter-screen for RecBCD inhibitor project, absorbance, high throughput | absorbance (OD) growth | 890 compounds, 29% hits | shares compounds with phage Ecoli inh | inhibition, % at 11.9 µM; in the data active = inhibition above about 20%;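 note: E. coli strain V66 grown with compound alone and no phage infection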
# AddAB phage OD: growth loss of phage-infected AddAB-carrying E. coli, confirmation, counter-screen for RecBCD inhibitor project, absorbance, E. coli V3065, T4 phage | AID 651984, 2013 | inhibition, % at 11.9 µM | 890 compounds, 45% hits | E. coli expressing H. pylori AddAB + T4 phage, OD growth; gene 2 mutant T4, recBCD-deleted host | shares compounds with phage Ecoli inh;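 active = mean inhibition above the solvent-only control wells' mean plus 3 SD, cut at about 22% in these data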;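 note: higher means less bacterial growth from phage killing when AddAB is blocked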
# Numbers stand for hits; – = inactive; · = not tested or not shown.
SMILES,AddAB inh,E coli growth-1,E coli growth-2,Tat transport,phage Ecoli inh,AddAB confirm,RecBCD counter,Bact viability,RecBCD conf,Ecoli viability,AddAB phage OD
Fc1ccc(NC(=S)NCc2ccccc2Cl)cc1,14,–,13,–,12,36,25,35,17,24,38
CCC(C)NC(=O)c1cn(CC)c2cc(N3CCN(C(=O)c4ccco4)CC3)c(F)cc2c1=O (stereo unspecified),18,–,12,–,–,96,–,–,·,·,·
O=c1ccsn1Cc1ccccc1,75,0.044,–,–,14,102,29,26,–,–,77
CCOc1ccc(NC(=O)Cn2cc(C(=O)c3ccco3)c3ccccc32)cc1,13,–,14,–,12,–,9.7,–,–,–,–
CC(=NNC(=O)c1cccc(S(=O)(=O)N2CCOCC2)c1)c1ccc(OCC(=O)N(C)C)cc1,·,–,·,·,·,·,·,·,·,·,·
O=[N+]([O-])c1cccc(C=NN2CCN(c3ccc(Cl)cc3)CC2)c1,·,–,·,·,·,·,·,·,·,·,·
CC(O)COc1ccc(C(=NO)c2ccccc2)cc1 (stereo unspecified),·,–,·,·,·,·,·,·,·,·,·
Nc1c(Cl)ncnc1N/N=C/c1ccc2ccccc2n1,27,·,24,–,26,23,18,–,11,–,–
CC(=NNc1ccccn1)c1ccc(C#N)cc1,·,–,·,·,·,·,·,·,·,·,·
O=C(NCCC1=CCCCC1)C1CCN(S(=O)(=O)c2ccccc2)CC1,–,–,–,–,–,·,·,·,·,·,·
Oc1ccc2ccccc2c1/C=N/Nc1nnc(-c2ncc[nH]2)c2ccccc12,18.6,·,14.3,–,16.7,21.6,24.2,–,17.4,21.8,27.3
N=C(N)SCc1ccc(Cl)cc1Cl,82,0.12,68,–,72,86,66,89,68,69,90
CCn1cc(C(=O)N[C@H](C(=O)O)C(C)C)c(=O)c2cc3c(cc21)OCO3,59,0.069,55,–,12,101,10,78,–,–,52
Cc1ccc(S(=O)(=O)N2CCC(C(=O)OCc3ccccc3)CC2)cc1C,21,–,–,–,–,–,–,–,·,·,·
Oc1c(C(c2ccccc2Cl)N2CCCC2)ccc2cccnc12 (stereo unspecified),25,0.38,24,–,16,13,12,–,–,–,–
Cc1ccc(-n2c(-c3ccc(Br)cc3)c[n+]3c2CCc2ccc4cccnc4c2-3)cc1,30.9,0.491,24.3,–,–,76.2,5.5,–,·,·,·
c1cc(-c2ccoc2)n2ccnc2c1,·,·,·,·,–,·,·,·,·,·,·
COc1ccc(Br)cc1C=NNC(=O)Cn1nnnc1N,·,–,·,·,·,·,·,·,·,·,·
CCCCCCCCCCCCN1C(CC(=O)OC)c2cc(F)cc(F)c2S1(=O)=O (stereo unspecified),·,–,·,·,·,·,·,·,·,·,·
[N-]=[N+]=NC1C[C@H](n2ccc(=O)[nH]c2=O)O[C@@H]1CO (stereo partly specified),37,·,38,–,32,94,20,77,41,28,85
CCc1ccc(C(C)NC(=S)NC2CCCCC2)cc1 (stereo unspecified),·,–,·,–,·,·,·,·,·,·,·
O=c1c2ccccc2nc(N/N=C/c2c(O)ccc3ccccc23)n1O,19,·,24,–,21,24,21,–,12,–,–
CCOC(=O)N1CCN(C(=O)CCCn2c(=S)[nH]c3ccsc3c2=O)CC1,25,–,24,–,–,–,–,–,·,·,·
CCC(C)C1CNCCN1CCCc1cc(OC)c(OC)c(OC)c1 (stereo unspecified),·,–,·,·,·,·,·,·,·,·,·
CCn1cc(C(=O)N2CCN(c3ccc([N+](=O)[O-])cc3)CC2)c(=O)c2ccc(C)nc21,–,–,–,–,–,·,·,·,·,·,·
SMILES,AddAB inh,E coli growth-1,E coli growth-2,Tat transport,phage Ecoli inh,AddAB confirm,RecBCD counter,Bact viability,RecBCD conf,Ecoli viability,AddAB phage OD
Cc1ccc2ccc(C(Nc3ccccc3)c3ccc(Cl)cc3)c(O)c2n1 (stereo unspecified),·,·,·,·,12,·,·,·,–,–,–
CN(C)C(=O)c1cc(C(=O)c2ccc(Cl)cc2Cl)c[nH]1,–,–,–,–,–,·,·,·,·,·,·
CCn1cc(C(=O)NCCN(C)C)c(=O)c2cc(F)c(N3CCN(C)CC3)cc21,101,0.052,98,–,96,104,99,104,49,87,99
CC(C)(C)OC(=O)NCCC(=O)NN=Cc1cccc2nccnc12,·,–,·,·,·,·,·,·,·,·,·
O=C(Nc1ccccc1)Nc1cc(Cl)cc(Cl)c1,–,·,–,–,–,·,·,·,·,·,·
Cc1ccc(-n2[nH]c(C)c(C=Nc3cccc(C)n3)c2=O)cc1,·,–,·,·,·,·,·,·,·,·,·
Cc1ccc(NC(=O)Nc2ccccc2)cc1[N+](=O)[O-],–,–,–,–,–,·,·,·,·,·,·
COc1ccc(NC(=O)c2cccc(Cn3cc(Br)c([N+](=O)[O-])n3)c2)c(C)c1,–,–,–,–,–,·,·,·,·,·,·
CCn1c2c(c(=N)c3c1CCC3)CCCC2,–,–,–,·,–,·,·,·,·,·,·
CCOc1ccc(OCCCC(=O)ON=C(N)c2ccccc2Cl)cc1,–,–,–,–,11.0,·,·,·,–,–,–
O=C(N/N=C/c1c(O)ccc2ccccc12)c1cccc(C(F)(F)F)c1,28,·,22,–,18,14,17,–,–,–,–
CCc1nnc(NS(=O)(=O)c2ccc(N=CC3=C(O)CC(C)(C)CC3=O)cc2)s1,17,–,11,–,14,–,5.9,–,–,–,21
COc1cccc(/C=N/Nc2ccc([N+](=O)[O-])cn2)c1O,26,·,22,–,18,21,17,–,12,–,–
CC1=C(C(=O)Nc2ccccc2C)C(c2ccc(C)o2)n2c(sc(=Cc3ccccc3)c2=O)=N1 (stereo unspecified),·,–,·,·,·,·,·,·,·,·,·
CCNC(=S)NNC(=O)c1ccccn1,–,–,–,–,–,·,·,·,·,·,·
O=C1CCC(=O)N(O)CCCCCNC(=O)CCC(=O)N(O)CCCCNC(=O)CCC(=O)N(O)CCCCCN1,31,–,28,–,22,26,23,–,16,20,–
C[n+]1ccc(/C=C/c2ccccc2O)c2ccccc21,–,–,–,–,–,·,·,·,·,·,·
